Bioassay records deposited in PubChem by National Center for Advancing Translational Sciences (NCATS).
D1 ag – human D1 receptor agonism; activation, % at 2 µM; P21728; hit rate 1% among 360,000; HEK293 T-REx D1 cells, calcium flux, agonist mode; AID 504660; note: 0% is about no effect
Target sequence (P21728 whole entry, looked up): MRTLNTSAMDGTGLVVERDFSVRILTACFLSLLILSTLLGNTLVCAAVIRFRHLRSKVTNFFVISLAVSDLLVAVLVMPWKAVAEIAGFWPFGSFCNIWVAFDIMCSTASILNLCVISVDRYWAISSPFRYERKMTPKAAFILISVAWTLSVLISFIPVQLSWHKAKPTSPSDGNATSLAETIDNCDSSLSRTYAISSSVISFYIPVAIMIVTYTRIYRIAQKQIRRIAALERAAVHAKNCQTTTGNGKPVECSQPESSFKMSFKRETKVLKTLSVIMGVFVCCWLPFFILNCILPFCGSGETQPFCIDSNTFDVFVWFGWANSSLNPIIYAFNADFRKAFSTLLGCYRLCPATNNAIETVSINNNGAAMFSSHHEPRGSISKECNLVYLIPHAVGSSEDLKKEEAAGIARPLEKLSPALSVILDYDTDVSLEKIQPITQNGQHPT
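Tetracycline-induced HEK293 TREx D1 cells, force-coupled to calcium signalling, were dye-loaded with a no-wash calcium kit. Compound was pin-added after a 10 s baseline. Fluorescence was read kinetically at 1 cycle/s for 180 s, with calcium rises flagged as agonism.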
D1 antagonist – blocks dopamine activation of the human D1 receptor; HEK293 TREx D1 cells, calcium flux, dopamine EC80; hits give low values; P21728; hit rate 3.2% among 360,000; activity change, negative = inhibition, % at 10 µM; in the data active = activity change below about -30%; note: % is set by controls: 0 for no effect and ±100 for the full control effect
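Antagonism measured as reduced calcium response to an EC80 dopamine addition following 180 s compound pre-read; cells were inducible HEK293 Trex D1 plated overnight at 30 C, read kinetically at 1 cycle/sec.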
TRHR agonist – agonists of human TRH receptor; P34981; TRHR cells, calcium flux fluo-8, FDSS agonist mode; activation, % at 2 µM; hit rate 0.18% among 360,000; AID 493084; note: 0% is about no effect
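Steps: seed TRHR cells overnight; add fluo-8 no-wash Ca dye, RT 30 min–1.5 h; record 10 s baseline; pin-transfer compounds; monitor fluorescence 1 cycle/s for the agonist window. Calcium increases flag candidate agonists.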
TRHR enhancer – allosteric enhancers of human TRH receptor | hit rate 0.66% among 360,000 | AID 493056 | P34981 | TRHR cells, fluo-8 calcium fluorescence, EC20 TRH enhancement | enhancement, % at 2 µM; in the data active = enhancement above about 30%; note: 0% is about no effect
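TRHR-expressing cells loaded with fluo-8 calcium dye were read kinetically (ex 480/em 530) during compound addition, then stimulated with an EC20 of TRH (10 nM final). Enhancement of the Gq-mediated intracellular calcium response was scored.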
D1 PAM – enhances dopamine response at the human D1 receptor. potentiation, % at 10 µM. HEK293 TREx D1 cells, calcium flux, dopamine EC20 potentiation. hit rate 0.036% among 360,000; in the data active = potentiation above about 30%; note: 0% is about no effect
Starred values were filed as active, the others as inactive; · = no result given; ! = not active in a repeat. Compounds with a hit are over-represented: about 4.7% of the library has one in this group of screens. Cut-off read from the data, not from the text of the source, unless noted: active = activation above about 30%; inactive = the rest.

SMILES	D1 ag	D1 antagonist	TRHR agonist	TRHR enhancer	D1 PAM
O=C(Nc1ccccc1NC(=O)c1ccc(F)cc1)c1ccc(F)cc1	3	-36*	0	-8	-2
O=C(CCc1nnc2ccc(NCc3ccccc3)nn12)NCC1CCN(C2CCCC2)C1 (stereo not drawn)	0	-84*	0	-1	-6
CCOC(=O)[C@@H]1[C@H]2COc3cc(OC)ccc3[C@H]2N2C(=O)N(c3ccc(F)cc3)C(=O)[C@@]12C	4	3	1	5	1
Cc1c(NC(=O)C(C)OC(=O)c2ccc(NC(=O)CC#N)cc2)c(=O)n(-c2ccccc2)n1C (stereo not drawn)	2	-33*	0	11	1
C/C(CC(=O)Nc1ccc2c(c1)OCCO2)=N\NC(=O)COc1ccccc1	1	-4	0	37*	1
COc1ccccc1CNC(=O)c1nn(C)c2c1CS(=O)(=O)c1ccccc1-2	2	-28	-1	-19	-11
CN(C)c1ccc(/C=C/C=N/Nc2nc(N3CCOCC3)nc(N3CCOCC3)n2)cc1	-1	-35*	1	8	-8
CC(C)C(=O)Nc1sc2c(c1C(N)=O)CCN(Cc1ccccc1)C2	8	2	2	3	-8
COc1cc2c(cc1OC)C(COc1cccc(C(F)(F)F)c1)NCC2 (stereo not drawn)	32*	3	4	4	-7
Cc1ccc(S(=O)(=O)N2CCCOC2CNC(=O)C(=O)NC2CCCC2)cc1 (stereo not drawn)	3	-7	1	6	-2
Cc1ccc(NC(=O)C(NC2CCCc3ccccc32)c2ccccc2)c([N+](=O)[O-])c1 (stereo not drawn)	4	15	0	5	2
COC(=O)c1c(NC(=O)COC(=O)c2ccc(Cl)nc2)sc(C)c1C	0	10	0	-3	-5
COC(=O)CSc1nc2c(cnn2-c2ccc(F)cc2)c(=O)[nH]1	1	-33*!	0	-9	-5
Cc1cccc(-c2nc(CNC(=O)c3ccco3)cs2)c1	3	-1	0	5	-4
COc1ccccc1NC(=O)c1cc(S(=O)(=O)NCc2ccccc2)ccc1F	3	-1	-3	-3	-5
COc1ccc(CN(C(=O)c2snc(C(N)=O)c2N)C(C(=O)NC2CCCC2)c2cc(OC)ccc2OC)cc1 (stereo not drawn)	9	2	-1	34*	3
Cc1cc(C)n(-c2ccnc3cc(Cl)ccc23)n1	1	-1	-1	-1	-4
COc1ccc2cc1Oc1ccc(cc1)CC1c3c(cc(OC)c4c3Oc3cc5c(cc3O4)CCNC5C2)CCN1C (stereo not drawn)	5	-41*	-1	1	-12
O=C(CNC(=O)c1ccc(Cl)cc1Cl)OCC(=O)N1CCCC1	1	-23	1	1	-1
COc1ccc(Nc2cc(C(=O)NCCCN(C)C3CCCCC3)c3ccccc3n2)cc1	65*	-41*	6	0	1
O=C(NC(=S)Nc1ccccn1)c1ccc(-c2ccccc2)cc1	6	-32*	0	1	-9
CC1N(C)c2cccc3cccc(c23)N1C	0	-41*	0	-2	-6
COc1ccc(C(=O)NNC(=S)NC(=O)c2ccco2)cc1	8	-7	2	2	5
O=C(COC(=O)CNC(=O)c1ccccc1)NCCc1ccccc1	5	4	0	-3	2
COC(=O)c1ccc(NC(=O)c2cc(=O)c3ccc(C)cc3o2)cc1	0	-2	-1	7	-1
SMILES	D1 ag	D1 antagonist	TRHR agonist	TRHR enhancer	D1 PAM
COc1ccc(Cl)cc1NC(=O)CCN1C(=O)C2CC=CCC2C1=O (stereo not drawn)	3	2	-1	0	-1
Cc1c(Cl)ccc2c1NC(=O)[C@]21N[C@@H](Cc2ccccc2)[C@H]2C(=O)N(c3ccc(F)cc3)C(=O)[C@H]21	34*	-1	-1	5	16
Fc1ccc(Nc2ncnc3onc(-c4cccc(Cl)c4)c23)c(F)c1	-2	-45*	0	-9	-4
Cc1ccc(C(=O)Nc2ccc3c(c2)CCC3)cc1	0	-3	-2	35*	8
COc1ccc(CNC(=O)c2sc3nc4n(c(=O)c3c2C)CCCC4)cc1	71*	-3	23	-2	-3
CCOc1ccc(NC(=O)Nc2cc(OCC(F)(F)F)cc(OCC(F)(F)F)c2)cc1	17	-37*	0	5	-3
O=C(COc1ccccc1-c1nc(-c2ccccc2)no1)Nc1ccccc1[N+](=O)[O-]	0	0	-1	41*	-1
O=[N+]([O-])c1ccc(N/N=C2\CC3CC=CC23)cc1 (stereo not drawn)	14	-31*	0	-8	-1
COc1cccc(COC(=O)C2CCN(S(=O)(=O)c3ccc(C)cc3C)CC2)c1OC	18	-44*	1	-4	-18
COC(=O)c1c(-c2cccs2)csc1NC(=O)c1ccc(C)cc1	1	11	1	29	1
CC1CN(C)C(C)C/C1=N/Oc1ccccc1[N+](=O)[O-] (stereo not drawn)	4	-20	0	-2	-5
C=C(C)Cn1c(=O)c2c(nc3n2CCN3c2ccc(CC)cc2)n(C)c1=O	8	5	0	-2	-4
COc1ccccc1N1CCN(CCCn2c(=S)[nH]c3ccccc3c2=O)CC1	0	-88*	-1	4	-8
CCN(CC)CCNC(=O)c1ccc2c(c1)NC(=O)c1ccccc1S2	1	-30*	2	-4	-4
COc1ccc(Nc2cc(C)nc(-n3nc(C)cc3C)n2)cc1Cl	4	-34*	0	-4	0
CCn1ncc(Cl)c1C(=O)NC(=S)Nc1ccccc1Br	6	-10	12	2	-3
COc1ccc(C2CC(c3ccc4ccccc4c3OC(C)=O)=NN2C(C)=O)cc1 (stereo not drawn)	1	7	-1	0	-4
O=[N+]([O-])c1ccc(-c2cn3nc(-c4ccccc4)c(-c4ccccc4)nc3n2)cc1	10	-19	4	2	1
N=C1C(c2nc3ccccc3[nH]2)=C(O)CN1c1ccc(F)cc1	2	-30*	-1	14	-17
CCCCN(C)C(=O)CN1C(=O)CCn2nc(-c3cn(C)c4ccccc34)cc21	0	1	0	1	1
CCc1ccccc1NC(=O)COC(=O)C1C2CC3OC(=O)C1C3C2 (stereo not drawn)	9	4	-2	8	-5
Cc1ccc(-n2c(SCc3nc(-c4ccccc4C)no3)nnc2-c2ccncc2)cc1C	13	-34*	-1	1	-1
NS(=O)(=O)OCCCc1ccccc1	1	-37*	0	1	-3
COc1ccc(OC)c(CNC(=O)CN(c2ccc(C)cc2)S(=O)(=O)N(C)C)c1	0	9	0	-4	-2
c1ccc(COc2ccc(CNCc3cccs3)cc2)cc1	129*	-7	0	6	42*
